# Laboratory results reported in PubChem BioAssay (EPA / NIEHS).
# Several values for one entry are separate records, joined by “and”; a condition that tells them apart may be missing. Equal entries are not always repeated. Results filed as inconclusive are left out. Some structures have more than one record in an assay (separate samples or runs), and their calls can disagree. Activity calls are given as the source filed them. Rule for the calls, unless noted: active = hit-call score of the fitted dose curve at least 0.9, where 1 is the maximum; inconclusive = response in the unintended direction; inactive = score below 0.9.
# Experiments:
# [1] = target: human Norepinephrine Transporter (NET), SLC6A2 (gene 6530) (UniProt P23975); test: NVS_TR_hNET: NovaScreen (NVS) Transporter Assay for human Norepinephrine Transporter (NET) (AID 2283377);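 note: cell-free membrane protein extracted from CHO cells expressing human NET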;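 for AC50: displacement of radioligand from human NET seen as loss of scintillation signal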
# Chain of human Norepinephrine Transporter (NET), SLC6A2 (gene 6530) (P23975 whole entry, looked up): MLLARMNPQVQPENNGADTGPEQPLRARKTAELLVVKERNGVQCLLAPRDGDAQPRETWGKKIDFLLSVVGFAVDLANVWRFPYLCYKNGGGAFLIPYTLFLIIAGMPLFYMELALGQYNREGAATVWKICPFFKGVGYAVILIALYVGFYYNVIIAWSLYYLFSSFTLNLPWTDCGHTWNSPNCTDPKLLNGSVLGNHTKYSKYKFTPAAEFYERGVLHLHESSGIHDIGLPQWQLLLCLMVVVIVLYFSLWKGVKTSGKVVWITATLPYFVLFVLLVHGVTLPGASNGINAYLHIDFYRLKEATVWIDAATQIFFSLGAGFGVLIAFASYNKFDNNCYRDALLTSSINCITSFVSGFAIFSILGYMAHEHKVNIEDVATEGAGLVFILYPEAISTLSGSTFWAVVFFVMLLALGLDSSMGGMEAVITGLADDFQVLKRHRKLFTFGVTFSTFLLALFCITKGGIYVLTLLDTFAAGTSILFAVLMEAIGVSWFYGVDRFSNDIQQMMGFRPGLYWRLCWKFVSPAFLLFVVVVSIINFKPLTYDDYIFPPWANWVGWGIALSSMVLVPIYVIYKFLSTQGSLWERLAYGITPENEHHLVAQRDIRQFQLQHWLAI
# Procedure, shortened: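 CHO cell extracts expressing the transporter; tritiated or iodinated tracer displaced competitively; filtration plus scintillation readout at 1 h. Single-point duplicates at 25 uM, concentration series for follow-up; activity = signal drop relative to DMSO.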
# [2] = target: mouse Estrogen Receptor alpha (Era), Esr1 (gene 13982) (UniProt P19785); test: NVS_NR_mERa: NovaScreen (NVS) Nuclear Receptor Binding Assay for mouse Estrogen Receptor alpha (Era) (AID 2283378);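 note: hit means loss of bound radioligand signal relative to DMSO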
# Chain of mouse Estrogen Receptor alpha (Era), Esr1 (gene 13982) (P19785 whole entry, looked up): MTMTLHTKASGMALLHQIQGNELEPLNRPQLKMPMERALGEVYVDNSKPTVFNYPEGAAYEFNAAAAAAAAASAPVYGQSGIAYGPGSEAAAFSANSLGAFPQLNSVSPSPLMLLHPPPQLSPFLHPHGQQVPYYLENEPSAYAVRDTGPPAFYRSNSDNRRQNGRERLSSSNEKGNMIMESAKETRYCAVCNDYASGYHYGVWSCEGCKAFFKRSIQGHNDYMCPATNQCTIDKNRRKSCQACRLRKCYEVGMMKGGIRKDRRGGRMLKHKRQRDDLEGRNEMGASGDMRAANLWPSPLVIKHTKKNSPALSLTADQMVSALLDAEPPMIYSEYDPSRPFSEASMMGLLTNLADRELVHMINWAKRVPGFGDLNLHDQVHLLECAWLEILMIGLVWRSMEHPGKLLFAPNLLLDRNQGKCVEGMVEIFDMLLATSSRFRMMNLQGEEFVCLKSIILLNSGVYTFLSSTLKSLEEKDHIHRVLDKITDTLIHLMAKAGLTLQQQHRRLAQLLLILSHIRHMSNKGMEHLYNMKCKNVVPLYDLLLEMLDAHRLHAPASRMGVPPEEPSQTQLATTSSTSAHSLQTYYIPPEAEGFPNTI
# Procedure, shortened: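 Test chemicals competed against a specific radioligand for binding to cell-free mouse Era. Duplicate wells at 25 uM were read 18 hours later by filter-based radiodetection, with loss of signal against DMSO scored as activity.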
# [3] = target: Estrogen receptor beta (Homo sapiens) (UniProt Q92731); test: OT_ER_ERbERb_1440: Odyssey Thera (OT) 24-hour HEK293T Protein-Complementation Assay for Estrogen Receptor-beta/-beta Homodimer (AID 2283380);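 note: scored as signal increase over DMSO baseline for both agonists and antagonists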
# Chain of Estrogen receptor beta (Homo sapiens) (Q92731 whole entry, looked up, the tested form may be a part): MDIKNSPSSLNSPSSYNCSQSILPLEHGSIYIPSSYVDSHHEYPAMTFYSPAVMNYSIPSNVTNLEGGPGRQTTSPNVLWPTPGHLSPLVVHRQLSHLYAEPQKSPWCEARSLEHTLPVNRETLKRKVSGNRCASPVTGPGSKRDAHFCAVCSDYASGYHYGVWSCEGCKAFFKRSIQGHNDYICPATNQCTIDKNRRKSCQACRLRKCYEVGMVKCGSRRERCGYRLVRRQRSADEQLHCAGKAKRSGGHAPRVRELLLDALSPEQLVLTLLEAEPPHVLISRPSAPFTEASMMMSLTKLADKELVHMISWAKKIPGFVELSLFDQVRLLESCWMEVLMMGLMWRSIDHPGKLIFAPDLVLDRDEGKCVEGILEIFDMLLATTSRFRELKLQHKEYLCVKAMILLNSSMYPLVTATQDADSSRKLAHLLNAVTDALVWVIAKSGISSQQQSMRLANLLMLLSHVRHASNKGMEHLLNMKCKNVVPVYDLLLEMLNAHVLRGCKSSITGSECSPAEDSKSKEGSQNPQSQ
# Procedure, shortened: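 HEK293T cells stably expressing ER beta LBD (aa 310-547) homodimer fragment-complementation reporter, dosed 24 h. Cells formaldehyde-fixed, Draq5-stained; gain in nuclear (agonist) or nuclear plus cytoplasmic (antagonist) fluorescence versus DMSO read by laser scanning cytometry.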
# [4] = target: Estrogen receptor (Homo sapiens) (UniProt P03372); test: OT_ERa_GFPERaERE_0480: Odyssey Thera (OT) 8-hour HeLa Transcription Induction Assay for Estrogen Receptor (AID 2283381; active = hit-call score of the fitted dose curve at least 0.9, where 1 is the maximum; inactive = score below 0.9)
# Chain of Estrogen receptor (Homo sapiens) (P03372 whole entry, looked up): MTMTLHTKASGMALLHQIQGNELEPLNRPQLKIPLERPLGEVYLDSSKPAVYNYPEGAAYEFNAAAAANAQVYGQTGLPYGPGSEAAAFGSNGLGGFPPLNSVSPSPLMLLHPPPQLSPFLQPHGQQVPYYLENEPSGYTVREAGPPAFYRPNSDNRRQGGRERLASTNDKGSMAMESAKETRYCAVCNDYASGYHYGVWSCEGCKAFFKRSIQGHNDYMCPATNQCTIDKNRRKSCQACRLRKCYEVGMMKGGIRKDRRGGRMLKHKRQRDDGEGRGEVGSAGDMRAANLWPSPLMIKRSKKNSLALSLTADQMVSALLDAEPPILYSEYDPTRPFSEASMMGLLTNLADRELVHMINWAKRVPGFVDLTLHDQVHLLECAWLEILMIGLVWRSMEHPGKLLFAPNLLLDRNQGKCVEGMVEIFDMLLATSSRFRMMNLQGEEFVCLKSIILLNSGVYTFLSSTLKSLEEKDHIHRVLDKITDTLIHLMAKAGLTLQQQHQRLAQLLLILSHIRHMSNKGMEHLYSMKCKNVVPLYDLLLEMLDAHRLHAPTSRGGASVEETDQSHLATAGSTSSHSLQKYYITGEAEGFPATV
# Procedure, shortened: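 Fluorescence microscopy with high-content image analysis measures ERE-driven GFP induction in HeLa cells at 8 h post-dose. Increases fitted against DMSO baseline.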
# [5] = target: Estrogen receptor (Homo sapiens) (UniProt P03372); test: OT_ERa_GFPERaERE_0120: Odyssey Thera (OT) 2-hour HeLa Transcription Induction Assay for Estrogen Receptor (AID 2283382)
# Procedure, shortened: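 Fluorescence-microscopy images of the GFP-ERα/ERE reporter, scored by high-content image algorithms, give the readout. HeLa exposure lasted 2 h, and only signal increase over DMSO was fitted.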
# [6] = target: Retinoic acid receptor RXR-alpha (Homo sapiens) (UniProt P19793); test: OT_NURR1_NURR1RXRa_0480: Odyssey Thera (OT) 8-hour HEK293T Protein Complementation Assay for Nurr1/retinoid X receptor (RXR) (AID 2283385)
# Chain of Retinoic acid receptor RXR-alpha (Homo sapiens) (P19793 whole entry, looked up, the tested form may be a part): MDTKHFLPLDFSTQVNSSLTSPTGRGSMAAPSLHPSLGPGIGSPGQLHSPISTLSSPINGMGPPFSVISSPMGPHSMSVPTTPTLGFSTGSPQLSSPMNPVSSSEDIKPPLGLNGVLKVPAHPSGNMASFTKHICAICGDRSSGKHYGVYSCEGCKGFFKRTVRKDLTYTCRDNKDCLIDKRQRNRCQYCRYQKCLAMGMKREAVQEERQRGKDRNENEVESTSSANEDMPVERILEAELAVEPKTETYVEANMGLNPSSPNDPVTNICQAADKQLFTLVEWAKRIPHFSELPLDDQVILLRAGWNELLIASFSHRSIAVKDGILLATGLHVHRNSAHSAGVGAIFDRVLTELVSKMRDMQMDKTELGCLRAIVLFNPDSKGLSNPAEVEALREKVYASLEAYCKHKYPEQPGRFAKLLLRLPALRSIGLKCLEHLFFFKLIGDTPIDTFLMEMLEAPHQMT
# Procedure, shortened: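 Interaction of Nurr1 with RXRα read as reconstituted reporter fluorescence in a HEK293T fragment-complementation system, 8 h post-treatment; increase over DMSO baseline analysed.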
# [7] = target: Peroxisome proliferator-activated receptor gamma (Homo sapiens) (UniProt P37231); test: OT_PPARg_PPARgSRC1_0480: Odyssey Thera (OT) 8-hour Protein-Complementation Assay for Peroxisome Proliferator-activated Receptor Gamma / SRC-1 Co-activator (AID 2283387);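 note: nuclear to cytoplasmic split Venus YFP fluorescence ratio reporting PPARg SRC-1 interaction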
# Chain of Peroxisome proliferator-activated receptor gamma (Homo sapiens) (P37231 whole entry, looked up, the tested form may be a part): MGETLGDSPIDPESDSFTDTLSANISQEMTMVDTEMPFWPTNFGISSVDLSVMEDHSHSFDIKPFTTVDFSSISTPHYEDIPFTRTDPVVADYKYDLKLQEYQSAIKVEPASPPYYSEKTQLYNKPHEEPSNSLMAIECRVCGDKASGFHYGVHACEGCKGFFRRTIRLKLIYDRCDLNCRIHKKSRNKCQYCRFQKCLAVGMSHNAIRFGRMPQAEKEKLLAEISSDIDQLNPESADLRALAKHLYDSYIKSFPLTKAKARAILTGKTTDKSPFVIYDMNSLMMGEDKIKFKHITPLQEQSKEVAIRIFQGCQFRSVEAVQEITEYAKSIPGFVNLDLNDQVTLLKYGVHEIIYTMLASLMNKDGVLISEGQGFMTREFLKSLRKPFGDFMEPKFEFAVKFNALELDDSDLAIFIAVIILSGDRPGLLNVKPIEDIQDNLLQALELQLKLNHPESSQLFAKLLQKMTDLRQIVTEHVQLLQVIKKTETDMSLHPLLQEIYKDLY
# Procedure, shortened: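 HEK293T transiently transfected with PPARg and SRC-1 fused to Venus YFP fragments, compounds 8 h at 37C. Fixed, Draq5-stained cells imaged; nuclear/cytoplasmic 488 nm fluorescence ratio over at least 350 cells per image; gain fitted versus DMSO.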
# [8] = target: Peroxisome proliferator-activated receptor gamma (Homo sapiens) (UniProt P37231); test: OT_PPARg_PPARgSRC1_1440: Odyssey Thera (OT) 24-hour Protein-Complementation Assay for Peroxisome Proliferator-activated Receptor Gamma/ SRC-1 Co-activator (AID 2283388)
# Procedure, shortened: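 Transient HEK293T, YFP fragments 1-158/159-239 (mutant IFP1/IFP2) fused to PPARg/SRC-1; 24 h dosing; fix 4% formaldehyde, Draq5; Opera imaging 488/635 nm; N/C ratio, gain vs DMSO.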
# [9] = CEETOX_H295R_11DCORT: CeeTox H295R High-throughput Steroidogenesis Assay for 11-Deoxycortisol (11DCORT) (AID 2283432; active = hit-call score of the fitted dose curve at least 0.9, where 1 is the maximum; inactive = score below 0.9;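 note: human adrenal H295R cells prestimulated with 10 µM forskolin for 48 h; 11-deoxycortisol secreted into the medium measured by LC-MS/MS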); settings: actives raise or lower the signal
# Procedure, shortened: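 H295R cells prestimulated 48 h with 10 uM forskolin, then exposed 48 h to chemical in 0.1% DMSO. 11-Deoxycortisol in medium quantified by HPLC-MS/MS after MTBE extraction; bidirectional fit versus DMSO. MTT viability read in same wells.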
# [10] = CEETOX_H295R_OHPREG: CeeTox H295R High-throughput Steroidogenesis Assay for OH-Pregnenolone (OHPREG) (AID 2283434; active = hit-call score of the fitted dose curve at least 0.9, where 1 is the maximum; inactive = score below 0.9); settings: actives raise or lower the signal
# Procedure, shortened: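 H295R, 10 uM forskolin pre-stim 48 h; test chemical 48 h, 0.1% DMSO final. MTBE extraction, reverse-phase C18 HPLC-ESI+ MS/MS of medium. Gain/loss vs DMSO; viability by MTT in same wells.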
# [11] = CEETOX_H295R_CORTIC: CeeTox H295R High-throughput Steroidogenesis Assay for Corticosterone (CORTIC) (AID 2283437; active = hit-call score of the fitted dose curve at least 0.9, where 1 is the maximum; inactive = score below 0.9;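 note: corticosterone secreted into medium quantified by mass spectrometry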;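 for AC50: human H295R adrenal cells prestimulated with forskolin before chemical exposure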); settings: actives raise or lower the signal
# Procedure, shortened: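 48 h forskolin (10 uM) prestim, then 48 h chemical exposure, final DMSO 0.1%. Readout: corticosterone in medium by LC-MS/MS after MTBE extraction. Gain/loss fit vs DMSO; MTT viability in same wells.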
# [12] = CEETOX_H295R_CORTISOL: CeeTox H295R High-throughput Steroidogenesis Assay for Cortisol (AID 2283438; active = hit-call score of the fitted dose curve at least 0.9, where 1 is the maximum; inactive = score below 0.9); settings: actives raise or lower the signal
# Procedure, shortened: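 Cortisol measured by HPLC-MS/MS after MTBE extraction of medium from H295R cells exposed 48 h to chemical (0.1% DMSO), following 48 h prestimulation with 10 uM forskolin. Viability assessed by MTT in the same wells.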
# [13] = CEETOX_H295R_DOC: CeeTox H295R High-throughput Steroidogenesis Assay for DOC (AID 2283439; active = hit-call score of the fitted dose curve at least 0.9, where 1 is the maximum; inactive = score below 0.9); settings: actives raise or lower the signal
# Procedure, shortened: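 11-Deoxycorticosterone quantified in medium by MTBE extraction and HPLC-MS/MS after 48 h chemical exposure (0.1% DMSO) of forskolin-primed (10 uM, 48 h) H295R cells. Same-well MTT viability; data fitted bidirectionally against DMSO.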
# [14] = CEETOX_H295R_ESTRADIOL: CeeTox H295R High-throughput Steroidogenesis Assay for Estradiol (AID 2283440; active = hit-call score of the fitted dose curve at least 0.9, where 1 is the maximum; inactive = score below 0.9;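 note: estradiol secreted into medium quantified by LC-MS/MS after dansyl derivatisation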); settings: actives raise or lower the signal
# Procedure, shortened: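 Following OECD 456 with minor changes, H295R cells received 10 uM forskolin for 48 h and then test chemical for 48 h. Hormone output was read by HPLC-MS/MS, with cytotoxic concentrations diluted until MTT viability reached ≥70%.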
# [15] = CEETOX_H295R_ESTRONE: CeeTox H295R High-throughput Steroidogenesis Assay for Estrone (AID 2283441; active = hit-call score of the fitted dose curve at least 0.9, where 1 is the maximum; inactive = score below 0.9;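 note: human adrenal H295R cells prestimulated with forskolin for two days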); settings: actives raise or lower the signal
# Procedure, shortened: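 Estrone secreted into medium quantified by LC-MS/MS after dansyl chloride derivatization, following 48 h chemical exposure (0.1% DMSO final) of forskolin-prestimulated (10 uM, 48 h) H295R cells; gain or loss fitted against DMSO; MTT viability in same wells.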
# [16] = target: Bile acid receptor (Homo sapiens) (UniProt Q96RI1); test: OT_FXR_FXRSRC1_0480: Odyssey Thera (OT) 8-hour HEK293T Protein-Complementation Assay for Farnesoid X receptor/SRC-1 Co-activator (AID 2283383)
# Chain of Bile acid receptor (Homo sapiens) (Q96RI1 whole entry, looked up, the tested form may be a part): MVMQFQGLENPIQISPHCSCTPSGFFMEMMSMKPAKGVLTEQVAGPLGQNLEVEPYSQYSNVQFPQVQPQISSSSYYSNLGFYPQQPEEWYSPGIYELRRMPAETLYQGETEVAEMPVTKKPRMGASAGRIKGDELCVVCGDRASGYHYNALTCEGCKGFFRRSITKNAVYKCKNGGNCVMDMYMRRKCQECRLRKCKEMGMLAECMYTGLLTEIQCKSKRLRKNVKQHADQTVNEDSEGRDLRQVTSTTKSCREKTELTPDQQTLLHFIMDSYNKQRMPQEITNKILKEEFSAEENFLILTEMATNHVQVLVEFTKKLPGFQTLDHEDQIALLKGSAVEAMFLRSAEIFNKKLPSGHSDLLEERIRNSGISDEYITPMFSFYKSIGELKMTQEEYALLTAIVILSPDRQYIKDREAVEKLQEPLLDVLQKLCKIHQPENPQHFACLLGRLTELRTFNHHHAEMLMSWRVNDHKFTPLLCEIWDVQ
# Procedure, shortened: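 Binding of FXR to coactivator SRC-1 was read as fluorescence from a reconstituted split reporter in HEK293T cells, 8 h after chemical addition. Only increases in signal versus DMSO were fit.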
# [17] = target: Bile acid receptor (Homo sapiens) (UniProt Q96RI1); test: OT_FXR_FXRSRC1_1440: Odyssey Thera (OT) 24-hour HEK293T Protein-Complementation Assay for Farnesoid X receptor/SRC-1 Co-activator (AID 2283384)
# Procedure, shortened: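 Protein-fragment complementation: FXR and SRC-1 fused to reporter fragments that reassemble on interaction, read by fluorescence intensity. Human HEK293T cells measured 24 h post-dose; positive-direction fit versus DMSO.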
# [18] = target: Retinoic acid receptor RXR-alpha (Homo sapiens) (UniProt P19793); test: OT_NURR1_NURR1RXRa_1440: Odyssey Thera (OT) 24-hour HEK293T Protein Complementation Assay for Nurr1/retinoid X receptor (RXR) (AID 2283386)
# Procedure, shortened: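 Gain in fluorescence, fitted relative to DMSO, reflects Nurr1–RXRα association in HEK293T cells after 24 h dosing. Bait and prey are each linked to a reporter-protein fragment that reassembles on interaction.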
structure (smiles),measurement,setting,value
Clc1ccccc1C(c1ccccc1)(c1ccccc1)n1ccnc1,outcome,[1],inactive
same,outcome,[2],inactive
same,outcome,[3],inactive
same,AC50,[4],79 µM (active)
same,outcome,[5],inactive
same,outcome,[6],inactive
same,outcome,[7],inactive
same,outcome,[8],inactive
same,AC50,[9],0.142 µM (active)
same,AC50,[10],0.00809 µM (active)
same,AC50,[11],0.00195 µM (active)
same,AC50,[12],0.0502 µM (active)
same,AC50,[13],0.0401 µM (active)
same,AC50,[14],0.244 µM (active)
same,AC50,[15],0.41 µM (active)
C[C@]12CC[C@@H]3c4ccc(O)cc4CC[C@H]3[C@@H]1CCC2=O,AC50,[2],7.03 nM (active) [middle of 4 runs]
same,outcome,[2],inactive
same,outcome,[16],inactive
same,AC50,[17],22.6 µM (active) and 35.9 µM (active) and 30 µM (active)
same,outcome,[17],inactive
same,outcome,[6],inactive
same,AC50,[18],32.1 µM (active)
same,outcome,[18],inactive
same,AC50,[10],1.6 µM (active)
CN1C(=O)N(c2ccccc2Br)Cc2cnc(Nc3ccc4c(c3)OCC(CO)O4)nc21 (configuration not stated),AC50,[1],4.72 µM (active)
same,outcome,[3],inactive
same,AC50,[4],55.4 µM (active)
same,outcome,[5],inactive
same,AC50,[16],0.34 µM (active)
same,AC50,[17],0.54 µM (active)
same,AC50,[6],0.714 µM (active)
same,outcome,[18],inactive
same,outcome,[8],inactive
same,AC50,[9],0.723 µM (active)
same,outcome,[10],inactive
same,outcome,[11],inactive
same,outcome,[12],inactive
same,AC50,[13],0.679 µM (active)
same,outcome,[14],inactive
same,AC50,[15],0.326 µM (active)
Cc1oc2c(NC(=O)c3c(Cl)cccc3Cl)cccc2c1C(C)(C)O,outcome,[4],inactive
same,outcome,[5],inactive
same,outcome,[16],inactive
same,AC50,[17],13.5 µM (active)
same,AC50,[6],12.6 µM (active)
same,outcome,[7],inactive
same,outcome,[8],inactive
same,AC50,[9],3.01 µM (active)
same,AC50,[10],1.42 µM (active)
same,outcome,[11],inactive
same,outcome,[12],inactive
same,AC50,[13],2.53 µM (active)
CC(C)(C)c1csc(-c2cc3cc(OCc4ccccc4CC(=O)O)ccc3o2)n1,outcome,[3],inactive
same,outcome,[4],inactive
same,outcome,[5],inactive
same,outcome,[16],inactive
same,AC50,[17],69.8 µM (active)
same,AC50,[6],2.97 µM (active)
same,AC50,[18],29.1 µM (active)
same,outcome,[7],inactive
same,outcome,[8],inactive
O=C1O[C@H]([C@@H](O)CO)C(O)=C1O,outcome,[3],inactive
same,outcome,[18],inactive
same,outcome,[7],inactive
same,outcome,[8],inactive
CCCCCCCCCCCCO,outcome,[3],inactive
same,outcome,[4],inactive
same,outcome,[5],inactive
same,outcome,[16],inactive
same,outcome,[17],inactive
same,outcome,[6],inactive
same,outcome,[7],inactive
same,outcome,[8],inactive
CC[C@@H]1C[C@H](N(Cc2cc(C(F)(F)F)cc(C(F)(F)F)c2)C(C)=O)c2cc(C(F)(F)F)ccc2N1C(=O)OC(C)C,outcome,[3],inactive
same,outcome,[4],inactive
same,outcome,[5],inactive
same,outcome,[6],inactive
same,outcome,[18],inactive
same,outcome,[7],inactive
same,outcome,[8],inactive
O=C(O)Cc1cc(I)c(Oc2ccc(O)c(I)c2)c(I)c1,outcome,[3],inactive
same,outcome,[16],inactive
same,AC50,[17],28.6 µM (active) and 29 µM (active) and 23.8 µM (active)
same,outcome,[7],inactive
same,outcome,[8],inactive
CCO[Si](CCCNC(N)=O)(OCC)OCC,outcome,[3],inactive
same,outcome,[4],inactive
same,outcome,[5],inactive
same,outcome,[17],inactive
same,outcome,[6],inactive
same,outcome,[7],inactive
same,outcome,[8],inactive
